# Reference: PubChem BioAssay (NCI)
# The panel holds about 83,000 compounds, 20% with a hit somewhere; the sample as a whole holds those more often.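 48-hour exposure, single concentration, 96-well plates; percent growth endpoint where 0 means no net growth. Active: below 10.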 Unmarked numbers belong to inactive results. Active and inactive are the calls of the source.
# How the values were obtained:
# Assay in all cases: NCI-60 one-dose screen, 48 h (100 = growth as untreated, 0 = no growth, -100 = all killed)
# Conditions in all cases: 10 µM unless noted
# HCT-15 colon = tested on: HCT-15 colon
# HT29 colon = tested on: HT29 colon
# SNB-75 CNS = tested on: SNB-75 CNS
# SNB-19 CNS = tested on: SNB-19 CNS
# U251 CNS = tested on: U251 CNS
# PC-3 prostate = tested on: PC-3 prostate
# SK-MEL-5 melanoma = tested on: SK-MEL-5 melanoma
# UACC-62 melanoma = tested on: UACC-62 melanoma
# LOX IMVI melanoma = tested on: LOX IMVI melanoma
# SK-MEL-28 melanoma = tested on: SK-MEL-28 melanoma
# SN12C renal = tested on: SN12C renal
# UO-31 renal = tested on: UO-31 renal
# TK-10 renal = tested on: TK-10 renal
# ACHN renal = tested on: ACHN renal
# CAKI-1 renal = tested on: CAKI-1 renal
# A498 renal = tested on: A498 renal
# CCRF-CEM leukemia = tested on: CCRF-CEM leukemia
# MOLT-4 leukemia = tested on: MOLT-4 leukemia
# SK-MEL-2 melanoma = tested on: SK-MEL-2 melanoma
# EKVX NSCLC = tested on: EKVX NSCLC
Compound,growth (HCT-15 colon),growth (HT29 colon),growth (SNB-75 CNS),growth (SNB-19 CNS) [%],growth (U251 CNS),growth (PC-3 prostate),growth (SK-MEL-5 melanoma),growth (UACC-62 melanoma),growth (LOX IMVI melanoma),growth (SK-MEL-28 melanoma),growth (SN12C renal),growth (UO-31 renal),growth (TK-10 renal),growth (ACHN renal),growth (CAKI-1 renal),growth (A498 renal),growth (CCRF-CEM leukemia),growth (MOLT-4 leukemia),growth (SK-MEL-2 melanoma),growth (EKVX NSCLC) [%]
C/C(=N\Nc1cc(C)c2ccccc2n1)c1ccccn1,21%,-90.8% (active),31.5%,19.9,-86.5% (active),15.9%,-72.1% (active),-52% (active),-78.5% (active),-93.7% (active),18.2%,-86% (active),-12.9% (active),-47.1% (active),-15.1% (active),19.2%,-20.2% (active),-18.7% (active),,
COc1cc(-c2nc(-c3ccccc3)c(-c3ccccc3)[nH]2)cc(OC)c1O,11.1%,0.965% (active),29.7%,20.1,5.45% (active),-58.6% (active),-8.78% (active),-60.6% (active),-47.7% (active),-4.06% (active),2.29% (active),5.85% (active),0.953% (active),15.2%,,82.8%,-0.116% (active),4.88% (active),-39.7% (active),
COC(=O)c1cc(=O)nc(N/N=C/c2ccc(C)cc2)s1,86.2%,104%,91.7%,109,107%,91.2%,98.9%,115%,109%,104%,110%,86.4%,104%,107%,102%,104%,93%,92.6%,,
Cc1cc(C=O)c(C)c2c1[nH]c1ccccc12,99.8%,93.2%,78.7%,94.6,94.1%,92.5%,112%,57.3%,81.5%,110%,95.8%,74.3%,78%,88.4%,,-84.1% (active),83.5%,86.1%,75.6%,
O=C1c2ccccc2C(=Cc2ccccc2)c2ccccc21,7.88% (active),0.453% (active),-40.9% (active),24.8,6.21% (active),31.8%,13.7%,23.9%,4.62% (active),18.3%,22.3%,28%,-7.83% (active),28.1%,,-17.4% (active),11.7%,17.3%,,11.3
NS(=O)(=O)c1ccc(CCNC(=O)/C=C/c2ccc(Cl)cc2)cc1,98.5%,95.7%,85.2%,99,97.8%,87.1%,105%,104%,99.1%,104%,92.9%,83.7%,121%,102%,,89%,91.1%,74.6%,106%,
CC(C)(C)c1ccc(OP(=S)(N/N=C/c2ccccc2O)Oc2ccc(C(C)(C)C)cc2)cc1,69.9%,69.2%,66.1%,81,50.4%,30.1%,73.5%,76.5%,67.6%,83.3%,72.6%,61%,74.4%,87.7%,62.7%,89.9%,68.6%,43.7%,,
C/C(=N\Nc1cc(C)c2cc(C)ccc2n1)c1ccccn1,-16.5% (active),-99.3% (active),5.85% (active),20.6,-100% (active),15.2%,-98.9% (active),-54.4% (active),-86.4% (active),-93.3% (active),14.8%,-91% (active),-22.2% (active),-100% (active),-16.3% (active),20.9%,-22% (active),-17.2% (active),,
Cc1cc(Nc2ccc(F)cc2)nc(N2CCN(c3ccnc4cc(Cl)ccc34)CC2)n1,9.8% (active),1.42% (active),14.6%,43.9,26.4%,11.1%,14.1%,21.5%,13.1%,16.7%,30.2%,3.92% (active),8.31% (active),2.61% (active),,-1.6% (active),15.5%,6.8% (active),4.35% (active),
c1ccc(C2Cc3ccccc3C2=NC2CCCCC2)cc1 (configuration not stated),94.9%,106%,92.3%,104,97.9%,84.4%,103%,99.6%,103%,114%,101%,89.5%,103%,97%,,97.9%,94.8%,102%,93.5%,
Cc1nnc2nc(N)[nH]n2c1=O,99.4%,104%,93.7%,117,99%,98%,106%,115%,94.7%,109%,118%,84.7%,89.8%,109%,111%,118%,109%,74.7%,,
O=C(CI)Nc1ccc(O)c2ccccc12,-10.1% (active),0.99% (active),54.2%,46.1,-28.4% (active),43.3%,-47.7% (active),-58.7% (active),-60.6% (active),41.5%,-34.9% (active),-28.7% (active),-34% (active),6.99% (active),,95%,-26.7% (active),-23.6% (active),-1.68% (active),
Cc1ccc(-c2nc3ccc(Cl)cc3c(=O)n2N2C(=O)CSC2c2ccccc2Cl)cc1 (configuration not stated),86.9%,83.7%,36.1%,75.2,22.3%,70.6%,94%,77.3%,89.1%,98.6%,69%,67.2%,74.6%,26.4%,60.3%,84.8%,74.8%,82.7%,96.2%,60
C/C(=N\Nc1ccc2ccccc2n1)c1ccccn1,22.6%,-2.94% (active),35.3%,23.8,4.2% (active),4.97% (active),-57.5% (active),-54.8% (active),-19.8% (active),30.2%,17.5%,-39.2% (active),15.2%,-3.16% (active),-10.9% (active),11.1%,-5.75% (active),1.13% (active),,
COc1ccc(-c2n/c(=C\c3c(O)[nH]c4ccc(OC)cc34)cc3c2=Nc2ccccc2-3)cc1,0.939% (active),-47.4% (active),30.4%,38.4,-79.3% (active),75.8%,18.5%,-56.4% (active),27.4%,-89.9% (active),89.4%,73.6%,-10.8% (active),102%,103%,87.2%,,-35.4% (active),96.6%,
C#Cc1cc2c(N)c(C(=O)c3cc(OC)c(OC)c(OC)c3)[nH]c2cc1OC,32.2%,6.27% (active),-8.14% (active),43.7,34%,16.3%,19.9%,34.7%,46.1%,40.3%,67.9%,35.7%,58.6%,35.7%,,-19.1% (active),16%,32%,15.6%,
C/C(=N/NC(N)=S)C(=O)O,82.9%,56.5%,95.3%,98.4,73.9%,72.8%,102%,99.9%,74.9%,103%,80.6%,73.6%,119%,91.7%,,110%,,27.7%,118%,
